FXIa inh mix – factor XIa (human) inhibition, mixture screen; P03951; purified FXIa, fluorogenic substrate, pooled mixtures; inhibition, % at 5 µM; actives 0.19% (n = 62,000); AID 680;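 also: each value is inhibition by a whole ten-compound pool holding the compound; 0% = enzyme with no mixture and 100% = wells lacking enzyme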
M1 antagonist – antagonists of rat M1 muscarinic receptor; CHO-M1 cells, Fluo-4 calcium, ACh EC80 antagonist mode; stronger effect = lower value; B-score at 10 µM; actives 3.4% (n = 64,000); P08482;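 active = calcium fluorescence response, raw or row-and-column corrected B-score, differing from the plate sample mean either way at a set confidence level, mostly lower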
JNK3 blocker – JNK3 (human) kinase inhibition; P53779; purified JNK3 kinase activity, HTS; inhibition, % at 8 µM; actives 0.61% (n = 60,000); in the data active = inhibition above about 17%;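 also: 0% = DMSO and 100% = reference inhibitor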
Her2 expr inh – Her2 kinase expression inhibition; P04626; SKBR-3 HER2 protein level, AlphaScreen, 18-24 h; stronger effect = lower value; HER2 level % of control, % at 10 µM; actives 0.69% (n = 65,000); AID 645;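 active = HER2 level under 5% of the carrier-only control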;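 also: 100% = DMSO carrier and 0% = 500 nM PU-H71 HSP90 inhibitor; lower value means stronger loss of Her2 protein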
FXIIa mix inh – inhibitors of human coagulation factor XIIa, pooled mixtures; P00748; purified FXIIa, fluorogenic substrate; inhibition, % at 5 µM; actives 0.2% (n = 62,000);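 also: 0% = enzyme without compound and 100% = no enzyme blank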
Target sequence (P00748 20-372 limits assumed): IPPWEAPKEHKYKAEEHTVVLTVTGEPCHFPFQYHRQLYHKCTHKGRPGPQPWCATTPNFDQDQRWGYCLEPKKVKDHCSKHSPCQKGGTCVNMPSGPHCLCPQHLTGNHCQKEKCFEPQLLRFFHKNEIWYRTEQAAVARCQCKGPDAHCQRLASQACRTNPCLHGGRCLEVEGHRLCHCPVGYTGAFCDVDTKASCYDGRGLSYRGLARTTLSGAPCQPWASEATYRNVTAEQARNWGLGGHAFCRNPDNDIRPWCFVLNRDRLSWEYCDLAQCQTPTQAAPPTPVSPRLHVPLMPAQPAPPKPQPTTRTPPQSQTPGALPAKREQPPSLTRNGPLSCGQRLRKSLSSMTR
Target sequence (P00748 373-615 limits assumed): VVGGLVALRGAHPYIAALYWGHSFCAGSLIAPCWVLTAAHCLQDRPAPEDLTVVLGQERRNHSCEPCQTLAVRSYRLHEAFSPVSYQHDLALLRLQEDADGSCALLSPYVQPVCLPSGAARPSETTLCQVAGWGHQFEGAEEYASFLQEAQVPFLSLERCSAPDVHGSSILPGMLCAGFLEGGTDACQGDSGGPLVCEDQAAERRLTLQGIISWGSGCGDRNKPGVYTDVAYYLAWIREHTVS
M1 ag – M1 muscarinic receptor agonism | actives 3% (n = 64,000) | B-score at 10 µM | AID 626 | CHO-M1 cells, Fluo-4 calcium fluorescence, agonist mode; stronger effect = higher value;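 active = fluorescence rise, raw or as B-score row- and column-corrected plate score, outside the 99.7% band of its plate's samples, either direction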
* = called active by the depositor; / = not tested or not shown. Sampled rows, rich in hits. Any-hit rate of the full collection: about 6.9%. Rule as the data show it, unless noted: active = inhibition above about 20% (passing the limit was not always enough); inactive = the rest.

SMILES	FXIa inh mix	M1 antagonist	JNK3 blocker	Her2 expr inh	FXIIa mix inh	M1 ag
CCOC(=O)C1=C(C)OC(N)=C(C#N)C1c1cc2ccccc2nc1N1CCCCC1 (stereo not given)	/	-0.45	22*	61	/	2.9
CCC(C)COC(=O)C(C#N)c1nc2ccccc2nc1N1CCCCC1 (stereo not given)	2	-0.1	6	131	11	1.5
O=C1OC(N2CCN(C(=O)C3CCCO3)CC2)c2ccccc21 (stereo not given)	4	-0.89	-9	65	3	0.023
CCCn1c(SCC(=O)Nc2cccc(C)n2)nnc1-c1ccco1	1	-0.37	5	-23*	8	-1.1
Cc1cccc(N2CCN(C(=O)C3CCCN(S(=O)(=O)c4cccc5cccnc45)C3)CC2)c1C (stereo not given)	4	-0.71	5	57	-3	4.6*
COc1ccc(OC)c(C2C(C(=O)c3ccco3)=C(O)C(=O)N2CCCN2CCOCC2)c1 (stereo not given)	/	0.083	-4	86	/	-0.2
Cn1nnnc1Sc1ncnc2scc(-c3ccccc3)c12	-9	1.5	-1	0.6*	6	-0.75
N#CC(C#N)=c1ccc2c(c1)N1C3=C(CCCC3)CC3CCCCC31N=2 (stereo not given)	7	-1.1	-3	-28*	11	2.8
CCOC(=O)c1cc2ccc(OC(=O)c3ccco3)cc2oc1=O	-2	0.079	0	113	4	-0.075
O=c1oc2c(CN3CCCCCC3)c(O)ccc2cc1-c1nc2ccccc2[nH]1	-11	-17*	-11	59	-15	248*
Cc1nn(-c2ccc(Cl)cc2)c2sc(C(=O)N3CCN(C(=O)c4ccco4)CC3)cc12	-1	0.21	/	118	5	2.8*
COC(=O)c1cc(OC)c(OC)cc1NC(=O)c1c(C)noc1C	-1	-0.12	-3	106	28	-0.27
CCC1S/C(=C(\C#N)C(N)=O)N(c2ccc(F)cc2)C1=O (stereo not given)	-5	-0.092	31*	63	7	-1
CCn1c(=O)cc(SCC(=O)N2CCOCC2)c2ccccc21	15	-1.1	/	180	4	-0.61
CSCCC(Nc1ncnc2ccc(Br)cc12)C(=O)O (stereo not given)	2	0.83	19*	81	11	-1.3
Clc1cccc(Cl)c1COc1ccccn1	3	-0.019	-6	121	30*	0.16
CCCCCn1c(SCCc2ccccc2)nc2c1c(=O)[nH]c(=O)n2C	6	0.22	3	94	-1	0.35
CCOc1ccccc1CNC(=O)C1CCN(C(=O)c2sccc2-n2cccc2)CC1	7	0.45	2	84	2	1
Cc1cc(Oc2ccccc2)nc(OCC#N)n1	2	0.4	-8	110	38*	0.097
O=c1[nH]c(=S)c2c(n1-c1ccccc1)CCC2	8	-0.023	18*	96	4	-0.42
COc1ccc(C)cc1NC(=O)c1cc2c(C)nc3ccccc3c2o1	6	-0.12	-16	113	-7	-0.46
CC1(C)CCCC2=C1CC1C(=O)N(Cc3cccnc3)C(=O)C1C2 (stereo not given)	1	/	0	-22*	-21	/
CCCCn1c(Cl)nc2c1c(=O)n(C)c(=O)n2C	8	0.0085	4	92	-11	-0.21
CC(=O)N=c1c(C#N)cc2c(=O)n3cccc(C)c3nc2n1CC(C)C	-23	0.017	6	86	-16	13*
COc1ccccc1S(=O)(=O)Cc1ccc(C(=O)NCc2cccs2)o1	-9	2.2*	3	108	0	0.026
SMILES	FXIa inh mix	M1 antagonist	JNK3 blocker	Her2 expr inh	FXIIa mix inh	M1 ag
O=C(Nc1cn(-c2ccccc2)nc1-c1cccs1)c1ccco1	0	-0.56	1	105	-2	1.1
CC(C)COC(=O)C1C2C=CC3(CN(C4CCCC4)C(=O)C13)O2 (stereo not given)	-3	0.16	4	82	2	0.13
COc1cccc(C(=O)Nc2ccc3nc(N4CCOCC4)cc(C)c3c2)c1	-5	-1.3	4	89	-16	0.16
CCCCCCN=C(C)C1=C(O)C(C(=O)OC)C(C)(C)CC1=O (stereo not given)	18	-0.56	-2	91	7	0.8
CC(=O)c1ccc(NC(=O)c2ccc(S(=O)(=O)N3CCCC3)cc2)cc1	-4	/	11	98	2	/
Cc1cccc(NC(=O)Cn2c(C)c(C#N)c3ccccc32)c1C	9	0.17	1	113	-19	-0.41
COc1ccc(-c2nc(C(N)=O)c3[nH]c(=O)n(-c4cccc(Cl)c4)c3n2)cc1OC	-4	-1.1	-3	-12*	6	-0.58
COc1ccc(CNC(=O)c2nnn(Cc3ccc(OC)cc3)c2N)cc1	-4	0.11	-7	41	8	0.12
COc1ccc(NC(=O)C2CC(=O)N(c3cc(C)ccc3C)C2)cc1 (stereo not given)	67*	-0.37	3	132	2	0.037
COc1ccc(NC(=O)CCCCn2c(=O)[nH]c3ccccc3c2=O)cc1	2	0.27	21*	91	-13	-0.072
Cc1nc2cc(N3CCCCC3)c(NC(=O)c3cccnc3)cc2c(=O)n1Cc1ccccc1	-2	2.8*	-3	104	7	-0.13
Cn1cnc2c(sc3nc(N4CCOCC4)c4c(c32)CC(C)(C)OC4)c1=O	0	-1.4	-7	96	8	0.22
c1ccc(-c2onc3cc4c(cc23)OCCO4)cc1	11	0.099	22*	107	8	-0.46
CCOc1cc2c(cc1OCC)C(c1cc(OC)c(O)c(OC)c1)NCC2 (stereo not given)	5	0.062	-7	79	24*	0.49
O=C1c2ccccc2C(Nc2ccc3c(c2)OCCO3)N1Cc1ccccc1 (stereo not given)	-5	0.53	-2	96	2	-0.35
C=CCOC(=O)C1=C(C)OC(N)=C(C#N)C1c1ccc2c(c1)OCO2 (stereo not given)	-3	0.44	5	80	8	-0.071
COc1cccc2c(=O)c(C(=O)NCc3cccs3)c[nH]c12	3	0.27	37*	93	3	0.81
CCCn1c(=NC(=O)c2ccncc2)c(C#N)cc2c(=O)n3cccc(C)c3nc21	-5	0.43	-6	94	9	20*
CN(C)S(=O)(=O)c1cccc(C(=O)N2CCc3ccccc32)c1	1	1.3*	5	114	-10	0.0021
CC(C)c1ccc(O)c(NC(=O)c2ncn[nH]2)c1	1	2.3*	4	69	1	0.2
COc1ccc(-c2cc(C(F)(F)F)nc(SCC(=O)N3CC(C)OC(C)C3)n2)cc1OC (stereo not given)	-1	-0.18	-11	77	4	0.33
